This note sets out measurements from PubChem BioAssay (EPA / NIEHS).

A word on the AC50: it is the concentration giving half of the maximal activity seen.

The structures appear in SMILES notation. Records with an inconclusive call do not appear. Activity calls are given as the source filed them. How the source made its calls: active means hit-call score of the fitted dose curve at least 0.9, where 1 is the maximum; inconclusive means response in the unintended direction; inactive means score below 0.9.

Read-out in this assay: xenobiotic metabolism (CYP1A2), CYP1A2 (gene 1544)
Put plainly: CLD_CYP1A2_6hr: CellzDirect (CLD) Gene Expression Assay for xenobiotic metabolism (CYP1A2) at 6 hours (AID 2283663).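 On AC50: potency is for induction meaning a rise in mRNA above DMSO.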 The procedure: CLD_6hr is a cell-based, multiplexed-readout assay that uses hepatocyte, a human liver primary cell, with measurements taken at 6 hours after chemical dosing in a 96-well plate.CLD_CYP1A2_6hr is one of 16 assay component(s) measured or calculated from the CLD_6hr assay. It is designed to make measurements of mRNA induction, a form of inducible reporter, as detected with chemiluminescence signals by Quantitative Nuclease Protection Assay (qNPA) technology.Data from the assay component CLD_CYP1A2_6hr was analyzed at the endpoint, CLD_CYP1A2_6hr, in the positive analysis fitting direction relative to DMSO as the negative control and baseline of activity. Using a type of inducible reporter, gain-of-signal activity can be used to understand changes in the reporter gene as they relate to the gene CYP1A2. Furthermore, this assay endpoint can be referred to as a primary readout. To generalize the intended target to other relatable targets, this assay endpoint is annotated to the cyp intended target family, where subfamily is xenobiotic metabolism.
Human hepatocyte cultures were treated daily for two consecutive days with fresh dosing solutions containing appropriate concentrations of the 320 ToxCast chemicals (chemical identities were blinded to CellzDirect and other ToxCast collaborators), vehicle control (0.2% DMSO), and positive control inducers as summarized in Table 1. Due to the large number of treatment groups and chemicals examined, the ToxCast chemicals were divided into two groups (spanning two independent cultures of hepatocytes from separate donor preparations (Hu778: ToxCast plates 1 and 2; Hu776: ToxCast plates 3 and 4). Each preparation of human hepatocyte cultures was treated with respective vehicle control, medium only control, set of six positive controls/reference chemicals for the five hepatic receptor pathways, and a subset of eight of the ToxCast chemicals (indoxacarb, pyrithiobac-sodium, norflurazon, cyhalofop-butyl, methomyl, thiram, acetochlor, and propiconazole). These replicate data, coupled with internal replicates designed within the blinded ToxCast chemical library, provided additional data to evaluate interindividual differences between hepatocyte preparations and their potential impact on chemical profiles.Cell morphology and integrity were evaluated using phase-contrast microscopy as an indicator of hepatocyte cell health (Tyson & Green, 1987). Cultures for each treatment group (i.e., media, vehicle [0.2% DMSO], positive control inducers [multiple concentrations], and the ToxCast chemicals [multiple concentrations]) were observed and cell morphology was assessed relative to vehicle control cultures at each harvest time point (0, 6, 24, or 48 h). […] Images were evaluated at the conclusion of the study to assess changes in cell integrity and account for the effects of chemical exposure on uncharacteristic changes in concentration-dependent gene expression profiles. The results from these determinations of apparent cytotoxicity were annotated (yes/no) alongside the corresponding qNPA data for reference.At the conclusion of each treatment period, hepatocyte cultures (96-well) were washed with 1 volume of HBSS, lysed by addition of 25 ul ArrayPlate lysis buffer (HTG, Tucson, AZ), and 70 ul/well of Denaturation Oil, denatured by incubation at 95C for 10 min, and frozen at approximately -70C until analysis by nuclease protection assay (qNPA) (Roberts et al., 2007). For qNPA analysis, cell lysates were thawed at 50C for approximately 30 min, qNPA probes were added, and samples were incubated at 95C for 10 min to begin the detection process by denaturing the target RNA, dissociating the duplexes and secondary structure hybridization. At the conclusion of the hybridization period, S1 nuclease reagent was added to each sample to digest all nonprotected nucleotides at 50C for 60-90 min. […]
With `CC(C)Nc1nc(Cl)nc(NC(C)C)n1`, the half-maximal activity concentration (AC50) was 0.163 µM (active). On to `CCCCC(C#N)(Cn1cncn1)c1ccc(Cl)cc1` (stereo not given), for which the molecule was classed as inactive. Still for that read-out and setting: the value for `CC1(C)CON(Cc2ccccc2Cl)C1=O` was “inactive”; that for `Clc1nc(Cl)nc(Nc2ccccc2Cl)n1` was “inactive”.

On to `CC(C)NC(=O)N1CC(=O)N(c2cc(Cl)cc(Cl)c2)C1=O`, for which the AC50 was 20 µM (active).

With `CCOC(=O)C(C)OC(=O)c1cc(Oc2ccc(C(F)(F)F)cc2Cl)ccc1[N+](=O)[O-]` (stereo not given), the AC50 is 4.81 µM (active). For the molecule `CC(C)Oc1cccc(NC(=O)c2ccccc2C(F)(F)F)c1`, the molecule was classed as inactive. Same read-out and setting: the value for `CCCN(CC)CC1COC2(CCC(C(C)(C)C)CC2)O1` (stereo not given) was “inactive”. Same read-out and setting: to `O=C(O)c1c(Cl)ccc2cc(Cl)cnc12` belongs “inactive”; to `C=C(C)CN(CC)c1c([N+](=O)[O-])cc(C(F)(F)F)cc1[N+](=O)[O-]`, “inactive”.

Turning to `CCN(CC)C(=O)C(C)Oc1cccc2ccccc12` (stereo not given), the concentration at half-maximal activity (AC50) is 4.15 µM (active). With `COc1cc(OC)nc(NC(=O)NS(=O)(=O)c2ncccc2OCC(F)(F)F)n1`, the outcome was inactive. Turning to `CNC(=O)N(C)c1nnc(C(C)(C)C)s1`, the result was inactive. `Clc1cccc(C(Cl)(Cl)Cl)n1`: the outcome was inactive. With `OC(c1ccc(Cl)cc1)(c1ccc(Cl)cc1)C(Cl)(Cl)Cl`, the result was inactive. `COC(=O)N(C(=O)N1CO[C@@]2(C(=O)OC)Cc3cc(Cl)ccc3C2=N1)c1ccc(OC(F)(F)F)cc1`: the half-maximal activity concentration (AC50) was 0.449 µM (active). On the same count and under the same terms, the value for `N#Cc1c[nH]cc1-c1cccc2c1OC(F)(F)O2` was 0.554 µM (active). Turning to `O=P(O)(O)CCCl`, the call was inactive. On the same count and under the same terms, to `Cn1c(-c2ccccc2)cc(-c2ccccc2)[n+]1C` belongs “inactive”; to `CCNC(=O)NC(=O)C(C#N)=NOC`, “inactive”; to `CC1(C)C(C(=O)OC(C#N)c2cccc(Oc3ccccc3)c2)C1(C)C` (stereo not given), “inactive”. Still for that read-out and setting: to `Cc1ccc(N=CN(C)C=Nc2ccc(C)cc2C)c(C)c1` belongs “inactive”; to `COCC(=O)N(c1c(C)cccc1C)C(C)C(=O)OC` (stereo not given), “inactive”. On to `CCC(C)n1c(=O)[nH]c(C)c(Br)c1=O` (stereo not given), for which the AC50 was 9.68 µM (active). Still for that read-out and setting: to `COP(=S)(OC)Oc1ccc([N+](=O)[O-])c(C)c1` belongs 3.34 µM (active). Turning to `CC(C)N1C(=O)N(c2ccccc2)CSC1=NC(C)(C)C`, the result was inactive. On the same count and under the same terms, to `Nc1c(Cl)c(F)nc(OCC(=O)O)c1Cl` belongs “inactive”; to `COCC(C)N(C(=O)CCl)c1c(C)csc1C` (stereo not given), “inactive”. For `CC(C)C1(C)N=C(c2ncccc2C(=O)O)NC1=O` (stereo not given), the AC50 is 1.89 µM (active). The same measure, in the same setting: to `CC1(C)C(C=C(Cl)Cl)C1C(=O)OC(C#N)c1cccc(Oc2ccccc2)c1` (stereo not given) belongs 2.15 µM (active); to `COc1ccc(-c2ccccc2)cc1NNC(=O)OC(C)C`, 0.798 µM (active). With `CC1(C)CCC(=Cc2ccc(Cl)cc2)C1(O)Cn1cncn1` (stereo not given), the molecule was called inactive.

Take `CC(C)N1C(=O)c2ccccc2NS1(=O)=O`: the call was inactive. Same read-out and setting: to `CSC(=O)c1c(C(F)F)nc(C(F)(F)F)c(C(=O)SC)c1CC(C)C` belongs “inactive”. `CCN(CC)c1nc(C)cc(OP(=S)(OC)OC)n1`: the AC50 was 5.69 µM (active). Same read-out and setting: to `COP(=S)(OC)SCn1nnc2ccccc2c1=O` belongs 5.35 µM (active). Same read-out and setting: the value for `Cc1nc(N(C)C)nc(OC(=O)N(C)C)c1C` was 3.8 µM (active); that for `CCOP(=S)(OCC)Oc1nc(Cl)n(C(C)C)n1` was 2.78 µM (active); that for `CCNP(=S)(OC)O/C(C)=C/C(=O)OC(C)C` (stereo not given) was 3.56 µM (active). As to `COP(=O)(OC)O/C(C)=C/C(=O)N(C)C`, the molecule was classed as inactive.
